Gal4-VP16 FLuc = counter-screen for ROR gamma inhibitors: Gal4-VP16 reporter | Drosophila S2 Gal4-VP16 UAS-luciferase, luminescence, 20 h | actives 3.5% (n = 310,000) | Potency, µM (titrated, usually from 53.6 µM), inactives show at the highest dose activity, negative = inhibition, most hits filed as inhibitors;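 note: Gal4-VP16 expression switched on by copper sulfate through the metallothionein promoter; potency is the fitted concentration of half-maximal effect; nearly all actives have a fitted effect of over 50% in size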
TSHR antag = antagonists of human thyroid stimulating hormone receptor. activity change, negative = inhibition, % at 11.5 µM. TSHR-expressing cells, TSH-stimulated cAMP HTRF, 2 h; active compounds read low. actives 0.2% (n = 330,000). AID 504810. P16473;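 active = activity change below a set negative limit, meaning inhibition stronger than a set level, cut at about -70% in these data; inconclusive = activity change between two set negative limits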
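Competitive HTRF cAMP read-out (cryptate anti-cAMP antibody, cAMP-d2; 30 min, room temperature) in freshly harvested TSHR cells. Compounds added before TSH at EC80 (4nM final), followed by 2 hours' incubation at 37 deg C.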
B2AR arrestin = beta2AR (human) beta-arrestin recruitment activity | P07550 | beta-arrestin recruitment to beta2AR, cell-based reporter | Potency, µM (doses to about 46.1 µM), inactives show at the highest dose activation, usual class: activators | actives 0.02% (n = 330,000);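 note: potency is the fitted concentration of half-maximal effect; 0% = DMSO controls and full agonism = EC100 isoproterenol or metaproterenol; nearly all actives have a fitted effect of over 65% in size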
ELG1 repair inh = blocks ELG1-dependent DNA repair in HEK293T cells. HEK293T ELG1-luciferase reporter, luminescence, 16 h; DNA damage induced by 5-fluorouridine. Potency, µM (top dose mostly 46.1 µM), for the others: at the highest dose activity change, negative = inhibition, most hits filed as inhibitors. actives 2.3% (n = 330,000). AID 504467; note: potency is the fitted concentration of half-maximal effect; nearly all actives have a fitted effect of over 55% in size
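HEK293T cells expressing luciferase-tagged ELG1 (2,000/well) received 5-Fluorouridine plus compound or DMSO for 16 hr at 37 °C. Luciferase was read by ONE-Glo luminescence after 30 min at room temperature.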
RORg inh = blocks mouse ROR gamma transcriptional activity | Drosophila S2 Gal4-RORgamma UAS-luciferase reporter, 20 h | Potency, µM (doses to about 53.6 µM), without a hit: at the highest dose activity change, negative = inhibition, usual class: inhibitors | actives 5.4% (n = 310,000); note: potency is the fitted concentration of half-maximal effect; nearly all actives have a fitted effect of over 60% in size
Target sequence (P51450 whole entry, looked up, the tested form may be a part): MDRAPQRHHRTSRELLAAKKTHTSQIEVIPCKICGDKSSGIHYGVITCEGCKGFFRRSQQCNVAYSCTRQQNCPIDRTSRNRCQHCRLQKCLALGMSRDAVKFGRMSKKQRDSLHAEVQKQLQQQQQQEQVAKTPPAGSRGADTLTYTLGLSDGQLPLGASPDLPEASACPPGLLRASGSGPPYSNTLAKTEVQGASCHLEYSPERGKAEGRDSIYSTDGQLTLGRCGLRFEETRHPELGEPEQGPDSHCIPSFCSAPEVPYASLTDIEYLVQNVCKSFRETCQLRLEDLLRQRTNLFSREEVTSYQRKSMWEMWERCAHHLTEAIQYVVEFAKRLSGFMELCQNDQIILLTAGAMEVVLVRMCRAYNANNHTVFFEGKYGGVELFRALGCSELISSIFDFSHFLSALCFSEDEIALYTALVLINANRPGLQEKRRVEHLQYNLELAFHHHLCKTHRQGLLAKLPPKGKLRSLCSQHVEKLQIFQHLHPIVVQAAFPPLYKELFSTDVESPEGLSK
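Compounds are pin-transferred onto Drosophila Schneider cells expressing a copper-inducible Gal4–ROR gamma transactivation domain fusion. After 1 hr, copper sulfate is added to 700 uM final; luciferase is read 20 hr later.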
Numbers without * were called inactive; ? = inconclusive; · = not tested or not shown; [ ] = dose if it differs, or a comment. Shown are actives, neighbours in structure and some others; about 7.5% of the full set was active somewhere. Unless noted, calls come from the whole dose curve; as a rule, active = well fitted curve in the direction sought with a large enough effect; inconclusive = small, poorly fitted or top-dose-only effect, or another doubt; inactive = no such curve, though single readings can be large; an effect the other way counts as inactive or inconclusive. Unless noted, % is set by controls: 0 for no effect and ±100 for the full control effect.

SMILES | Gal4-VP16 FLuc | TSHR antag | B2AR arrestin | ELG1 repair inh | RORg inh
C=CCNc1nc(NCC)nc(N2CCOCC2)n1 | -23% | 10 | -1% | 4% | 2µM*
O=C(NCCc1ccc2c(c1)OCCO2)c1ccccn1 | ? | -2 | -1% | ? | -30%
CCN(CC)S(=O)(=O)c1ccc(C(=O)NCC2(N3CCOCC3)CCCCC2)cc1 | · | -2 | 0% | 2% | ·
COc1ccc(N(C)C(=O)c2cc3c(s2)-c2ccc(Cl)cc2S(=O)(=O)C3)c(OC)c1 | 0% | 1 | 0% | 21µM* | 1%
CC(=O)OCC(NC(=O)C1CCCN1C(=O)OC(C)(C)C)C1OC(n2ccc(=O)[nH]c2=O)C(OC(C)=O)C1OC(C)=O (centres undefined) | -4% | · | · | · | -11%
O=S(=O)(NCc1nnc2ccccn12)c1ccc(F)cc1 | · | 0 | 0% | -3% | ·
CCOC(=O)c1c(NC(=O)c2ccccc2C)sc2c1CC(C)(C)OC2 | -17% | -21 | 0% | ? | -3%
O=C(c1ccco1)N1N=C(c2cccs2)CC1c1ccccc1O (centres undefined) | -15% | 5 | 0% | -20% | 1%
O=C(O)CCCCCN1C(=O)/C(=C\c2ccncc2)SC1=S | 10µM* | 5 | -1% | ? | 13µM*
O=C(c1ccncc1)N1N=C(c2ccc(Br)cc2)CC1c1ccccc1O (centres undefined) | -15% | 10 | 0% | ? | 25%
O=[N+]([O-])c1ccc(O)c(Nc2ncnc3ccc(Br)cc23)c1 | -20% | ? | -1% | 13µM* | ?
S=C(Nc1ccccn1)NC1CCCC1 | -8% | -7 | 13% | -1% | -27%
CCc1nc2ccc(C(=O)N3CCN(c4ccccc4F)CC3)cc2nc1CC | -3% | -3 | 0% | ? | 0%
COc1ccc(C2/C=C\CN(C(=O)C3CCCC3)C(C)C(=O)N2Cc2ccc(F)cc2)cc1 (centres undefined) | 6% | · | · | · | 24%
CC(=O)c1ccc(N2CCN(Cc3nc(Cc4ccccc4)no3)CC2)cc1 | ? | -12 | 0% | ? | 3.5µM*
O=C(CCNC(=O)c1ccccc1Cl)Nc1nc2ccccc2[nH]1 | · | -1 | -1% | 17% | ·
CS(=O)(=O)c1cccc(-c2nnc(NC(=O)c3ccc(S(=O)(=O)N4CCCC4)cc3)o2)c1 | · | -2 | 0% | 11% | ·
CC(C)(CO)NCc1c(OCc2ccc(Cl)cc2)ccc2ccccc12 | -12% | -1 | 0% | -5% | -18%
CCCNC(=O)OC[C@@H]1O[C@H](CCO/N=C(\C)CCN2CCc3nc(-c4ccccc4)c(-c4ccccc4)cc3C2)C=C[C@@H]1Oc1ccc(OC)cc1 | -1%[10 µM] | · | · | · | 0%[10 µM]
c1csc(-c2ccc(N3CCOCC3)nn2)c1 | 11µM* | -1 | 0% | ? | ?
CC1=NN(C(=O)CCc2ccccc2)C(O)(c2ccncc2)C1 (centres undefined) | ? | 5 | 0% | 18% | 1.8µM*
O=C(c1ccccc1[N+](=O)[O-])N1CCN(c2ccc(N3CCOCC3)nn2)CC1 | · | 8 | -4% | 11% | ·
CC1(C)C(C(=O)O)N2C(=O)CC2S1(=O)=O (centres undefined) | -4% | · | · | · | -5%
CC1(C)Cc2c(cnn2-c2ccc(F)cc2)C(NC(=O)CN2CCCCC2=O)C1 (centres undefined) | 16µM* | -33 | -1% | 5% | 3.5µM*
CCOc1ccc(-n2ccnc2SCC(=O)N2CCCc3ccccc32)cc1 | ? | -1 | -1% | ? | 7.1µM*
SMILES | Gal4-VP16 FLuc | TSHR antag | B2AR arrestin | ELG1 repair inh | RORg inh
CN1/C(=C\C(=S)NC(=O)c2ccccc2Cl)C(C)(C)c2ccccc21 | 20µM* | -5 | 0% | 3% | 7.9µM*
CC(C)C(=O)NC(=S)Nc1ccc(S(=O)(=O)NC2CCCCC2)cc1 | ? | 31 | 0% | 12µM* | ?
COc1ccc(Nc2cc(C)nc(NCc3ccccc3)n2)cc1 | -12% | -4 | -1% | 18µM* | 38%
CCCCCC(O)CCc1n[nH]c(=S)n1-c1ccccc1 (centres undefined) | 2% | -6 | 0% | 5% | 6.3µM*
CCN(CC)c1ccc(/C=N/NC(=O)Cc2cccs2)c(O)c1 | 0.56µM* | 18 | -1% | 19% | 0.18µM*
COc1ccccc1/C=C/C=N/NC(=O)c1cc(-c2ccc(C)o2)[nH]n1 | ? | -6 | 0% | ? | 13µM*
COc1ccc(/C=N/Nc2nc(Nc3ccccc3)nc(N3CCCCC3)n2)c(OC)c1 | 11µM* | -25 | 0% | 21µM* | 3.2µM*
COc1ccccc1NC(=O)CCN1C(=O)c2ccccc2C1=O | 1% | 2 | -1% | 11% | 1%
COc1ccc2c(c1)O[C@H](c1cccc(C(F)(F)F)c1)[C@@H](O)C2=O | -5%[10 µM] | · | · | · | 4%[10 µM]
COC(=O)c1ccccc1NC(=O)CSc1nncn1-c1ccccn1 | 7% | 12 | 0% | 1% | 8%
COc1cc(NC(=S)NCCCN(C)C)c(OC)cc1NC(=O)c1ccco1 | -3% | 2 | -1% | -3% | -3%
CSCC[C@H](NC(=O)[C@H](CCC(N)=O)NC(=O)[C@H](CCCCN)NC(=O)[C@H](CCCNC(=N)N)NC(=O)[C@H](Cc1ccc(O)cc1)NC(=O)[C@H](CCCNC(=N)N)NC(=O)[C@H](CO)NC(=O)[C@H](Cc1ccc(O)cc1)NC(=O)[C@H](CO)NC(=O)[C@H](CC(=O)O)NC(=O)[C@@H](NC(=O)[C@@H](N)Cc1ccccc1)[C@@H](C)O)C(=O)N[C@@H](C)C(=O)N[C@H](C(=O)N[C@@H](CCCCN)C(=O)N[C@@H](CCCCN)C(=O)N[C@@H](Cc1ccc(O)cc1)C(=O)N[C@@H](CC(C)C)C(=O)N[C@@H](C)C(=O)N[C@@H](C)C(=O)N[C@H](C(=O)N[C@@H](CC(C)C)C(=O)NCC(=O)N[C@@H](CCCCN)C(=O)N[C@@H](CCCNC(=N)N)C(=O)N[C@@H](Cc1ccc(O)cc1)C(=O)N[C@@H](CCCCN)C(=O)N[C@@H](CCC(N)=O)C(=O)N[C@@H](CCCNC(=N)N)C(=O)N[C@H](C(=O)N[C@@H](CCCCN)C(=O)N[C@@H](CC(N)=O)C(=O)N[C@@H](CCCCN)C(N)=O)C(C)C)C(C)C)C(C)C | 4% | · | · | · | 9%
S=c1nc(-c2ccccc2)[nH]n1-c1ccccc1 | 11µM* | 9 | 0% | 26% | 7.9µM*
CCC(C)(C)c1ccc(OCCCC[n+]2ccc(C)cc2)c(C(C)(C)CC)c1 | ? | -1 | 0% | 10µM* | ?
CCOc1ccc(CC(=O)N/N=C/c2cccnc2)cc1 | -9% | -2 | 0% | 12% | 16%
COc1cc(OC)nc(-n2ncc(Br)c(Br)c2=O)n1 | 4.5µM* | -25 | ? | 4.6µM* | 2.2µM*
FC(F)(F)c1nc2ccccc2nc1N/N=C\c1ccccc1 | 13µM* | 1 | ? | 26% | 3.5µM*
CC(N)C(=O)NCC(=O)NC1CSSCC(C(=O)O)NC(=O)C(CO)NC(=O)C(C(C)O)NC(=O)C(Cc2ccccc2)NC(=O)C(C(C)O)NC(=O)C(CCCCN)NC(=O)C(Cc2c[nH]c3ccccc23)NC(=O)C(Cc2ccccc2)NC(=O)C(Cc2ccccc2)NC(=O)C(CC(N)=O)NC(=O)C(CCCCN)NC1=O (centres undefined) | -2% | · | · | · | 14%
Cc1nc2c(c(=O)[nH]1)CSCC2 | -1% | · | · | · | 18%
O=C(Cc1ccccc1)Nc1ccc(NC(=S)NC(=O)c2ccccc2)cc1 | -18% | 7 | 0% | -16% | -36%
COc1ccc(NS(=O)(=O)c2ccc(C)c(C(=O)N3CCCCCCC3)c2)cc1 | · | · | -1% | -20% | ·

Assay outcomes deposited in PubChem by National Center for Advancing Translational Sciences (NCATS).
